Bioassay records as filed in PubChem BioAssay.
ELG1 genotoxic – induces genotoxicity in HEK293T cells with luciferase-tagged ELG1 | Potency, µM (titrated, usually from 46 µM), hits mostly activators | hit rate 1.3% among 330,000 | HEK293T ELG1-luciferase reporter, luminescence, 16 h; further: nearly all actives have a fitted effect of over 60% in size
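Step 1: seed 2,000 HEK293T ELG1-luciferase cells per well. Step 2: add compound or DMSO, incubate 16 hr at 37 °C. Step 3: ONE-Glo, 30 min at room temperature, read luminescence.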
FLuc modulator – firefly luciferase modulation, counter-screen for miR-21 project | P08659 | purified FLuc, Km substrates, luminescence inhibition | Potency, µM (series often up to 57.5 µM), usual class: inhibitors | hit rate 6.9% among 360,000; further: nearly all actives have a fitted effect of over 55% in size
Target sequence (P08659 whole entry, looked up): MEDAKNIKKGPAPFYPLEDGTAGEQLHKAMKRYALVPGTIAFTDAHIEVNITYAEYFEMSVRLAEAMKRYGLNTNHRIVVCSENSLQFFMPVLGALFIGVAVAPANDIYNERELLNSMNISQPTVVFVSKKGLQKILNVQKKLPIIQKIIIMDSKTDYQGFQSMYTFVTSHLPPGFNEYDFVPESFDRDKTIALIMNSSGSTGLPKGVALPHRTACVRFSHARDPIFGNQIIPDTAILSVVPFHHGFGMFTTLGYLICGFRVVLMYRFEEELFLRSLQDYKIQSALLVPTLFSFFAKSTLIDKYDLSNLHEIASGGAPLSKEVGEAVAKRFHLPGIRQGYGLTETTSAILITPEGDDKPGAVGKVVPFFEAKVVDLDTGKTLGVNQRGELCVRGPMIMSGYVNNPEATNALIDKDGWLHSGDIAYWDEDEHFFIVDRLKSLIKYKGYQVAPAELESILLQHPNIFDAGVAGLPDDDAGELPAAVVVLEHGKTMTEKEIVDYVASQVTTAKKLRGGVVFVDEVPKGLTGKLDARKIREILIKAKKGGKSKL
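Biochemical qHTS of compounds, final roughly 60 µM downward over six points, against 10 nM purified firefly luciferase using Km concentrations of substrates (10 uM D-luciferin, 10 uM ATP) in Tris acetate pH 7.5 buffer; luminescence output.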
ELG1 DNA repair – inhibitors of ELG1-dependent DNA repair in HEK293T cells | Potency, µM (titrated, usually from 46.1 µM), actives largely listed as inhibitors | HEK293T ELG1-luciferase reporter, luminescence, 16 h; DNA damage induced by 5-fluorouridine | hit rate 2.3% among 330,000; further: nearly all actives have a fitted effect of over 55% in size
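Reporter activity after DNA damage by 5-fluorouridine is monitored. Compound-treated cells incubate 16 hr at 37 °C, then ONE-Glo is added for 30 min before luminescence reading.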
NPC1 promoter act – activators of NPC1 promoter; Huh7 NPC1 promoter luciferase reporter, 24 h; Potency, µM (top dose mostly 9.22 µM), hits mostly activators; hit rate 2.4% among 320,000; AID 485313; further: nearly all actives have a fitted effect of over 60% in size
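Stably transfected Huh7 (NPC1 promoter→luciferase), 1500 cells/well in Opti-MEM + 10% FBS, 2 h settle, then compound 24 h at 37 °C. Luminescence after 10 min with Amplite reagent.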
Rab9 prom act – activates the Rab9 promoter; Potency, µM (series often up to 9.22 µM), most hits filed as activators; hit rate 2.8% among 320,000; Huh7 Rab9 promoter-luciferase reporter, luminescence, 24 h; further: nearly all actives have a fitted effect of over 60% in size
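Luminescence from Amplite-detected luciferase (10 minutes, ambient) reports Rab9 promoter activation. Before that, stable Rab9-luciferase Huh7 cells (1500/well, reduced-serum OP-MEM I plus 10% FBS) were exposed to compound for 24 hours at 37C.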
SMN2 splice enh – SMN2 splice variant enhancement | HEK293 SMN2-luciferase splicing reporter, luminescence, 30-36 h | Potency, µM (doses to about 46.1 µM), usual class: activators | hit rate 2.8% among 210,000 | AID 1458; further: nearly all actives have a fitted effect of over 55% in size
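qHTS luciferase splicing reporter: luminescence rises when SMN2 exon 7 is included in transfected HEK293 cells. Compound exposure lasted 30-36 h at 37C, with 4.5 mM final sodium butyrate as control, followed by a ONE-Glo read.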
Numbers stand for hits; 0 = inactive; ? = inconclusive; - = not tested or not shown; [ ] = another dose, or the depositor's remark. An excerpt weighted towards active compounds, which were near 9.4% of everything screened. The call rests on the fitted dose curve; in most records, active means well fitted curve in the direction sought with a large enough effect; inconclusive means small, poorly fitted or top-dose-only effect, or another doubt; inactive means no such curve, though single readings can be large; an effect the other way counts as inactive or inconclusive.

SMILES | ELG1 genotoxic | FLuc modulator | ELG1 DNA repair | NPC1 promoter act | Rab9 prom act | SMN2 splice enh
Nc1cc(S(N)(=O)=O)ccc1SSc1ccc(S(N)(=O)=O)cc1N | - | - | - | - | - | 0[9.22 µM]
N#C/C(=C(/O)c1ccccc1F)c1nc2cc(C(F)(F)F)ccc2s1 | 0 | ? | 0 | 0 | 0 | -
COc1ccccc1CNC(=O)c1cc2ccccc2oc1=O | 0 | 0 | 0 | 0 | 0 | -
CCSc1nnc(NC(=O)c2csc3c2CCC(C)C3)s1 (centres undefined) | 0 | 0 | 0 | 0 | 0 | 0
CC(C)(C)c1ccc(-c2nnc(SCC(=O)NC3CC3)o2)cc1 | 0 | 4.3µM | ? | ? | ? | -
CC(C)C(OC(=O)c1ccccc1)c1nccc2ccccc12 (centres undefined) | ? | 17µM | ? | ? | ? | -
COc1cc2c(=O)c(C(=O)c3ccc(C)c(C)c3)cn(Cc3ccccc3F)c2cc1OC | - | 0 | - | - | - | 0
Cc1ccc(C)c(OCCn2nnc3ccccc32)c1 | 0 | ? | ? | 0 | 0 | -
c1cc2c(cc1C(N1CCNCC1)N1CCNCC1)OCO2 | - | - | - | - | - | 0[9.22 µM]
CCC(C)(C)NC(=O)C(c1ccc(OC)cc1)N(Cc1cccs1)C(=O)CCC(=O)Nc1cc(C)on1 (centres undefined) | 0 | 0 | 18µM | 0 | 0.63µM | 0
O=C(CCC(=O)c1cccs1)OCC(=O)c1ccc(F)cc1 | 0 | - | 0 | - | - | -
CC(=O)n1cc([C@@H]2C=C(C(=O)N3CCN(Cc4ccccc4)CC3)O[C@H](OCc3ccc(CO)cc3)C2)c2ccccc21 | 0 | 0 | 9.2µM | 0 | 0 | -
O=C(Nc1ccc(N2CCN(C(=O)c3ccccc3)CC2)cc1)c1cc2ccccc2o1 | 0 | 0 | 9.2µM | 0 | 0 | 0
O=C(C1CCN(S(=O)(=O)c2ccc(Br)s2)CC1)N1CCN(c2cccc(Cl)c2)CC1 | - | 0 | - | - | - | 0
Cc1nn(C)c2c1c(-c1ccccc1)cc(=O)n2C(C)C(=O)NCCc1ccc(Cl)cc1 (centres undefined) | - | 0 | - | - | - | -
CC(=O)Nc1cc(-c2ccc(Cl)cc2)[nH]n1 | ? | ? | ? | 3.5µM | ? | 22µM
Cc1cccc(N(CC(=O)NCCSCc2cccc(Cl)c2)S(=O)(=O)c2ccccc2)c1C | - | 0 | - | - | - | 0
Cc1ccc2c(c1)-c1onc(C(=O)N3CCN(c4ccc(Cl)cc4)CC3)c1CO2 | - | 0 | - | - | - | -
N/C(=N\OC(=O)CCc1ccccc1)c1ccc(Br)cc1 | 0 | ? | 0 | 0 | 0 | 0
Cc1noc(NS(=O)(=O)c2ccc(N/C=C/C(=O)c3ccc(F)cc3)cc2)c1C | 0 | 21µM | ? | 0 | 0 | 0
Cn1c(Oc2ccc(Cl)cc2)c(C=O)c2ccccc21 | 0 | 0 | 11.6µM | 0 | 0 | -
Fc1cccc(Cl)c1Cn1c(-c2cccs2)nc2ccccc21 | - | 0 | - | - | - | 0
COC(=O)c1ccc(NC(=O)CCOc2ccccc2)cc1 | 0 | 0 | 0 | 0 | 0 | 0
CCOC(=O)N1CCN(C(=O)COc2cccc3c2CCN(Cc2cccc(C)c2)C3=O)CC1 | 0 | 0 | 20.6µM | 0 | 0 | 0
COc1ccc(C(=O)Nc2ccc(Cl)c(S(=O)(=O)Nc3ccccc3OC)c2)cc1 | 0 | ? | ? | 0 | 0 | 0
SMILES | ELG1 genotoxic | FLuc modulator | ELG1 DNA repair | NPC1 promoter act | Rab9 prom act | SMN2 splice enh
CCCOc1ccc2c(c1)C(=NN=C(N)N)c1cc(OCCC)ccc1-2 | 0 | ? | ? | 0 | 0 | -
COc1c(C)cc(C(=O)C2CCCN(C(=O)c3cccc(-n4cccn4)c3)C2)cc1C (centres undefined) | 0 | 0 | 23µM | 0 | 0 | -
Oc1ccc(Cl)cc1N=Nc1ccccc1 | 0 | 13µM | ? | 0 | 0 | -
COc1ccc(NC(=O)c2nnn(CC(=O)Nc3ccc4c(c3)OCO4)c2N)cc1OC | 0[9.26 µM] | 0 | 0 | 0 | 0 | -
N#C/C(=N\Nc1ccccc1F)C(=N)N1CCCCC1 | 20.6µM | 12µM | ? | 3.16µM | 1.58µM | 11.2µM
O=C(Nc1nc2cc3c(cc2s1)OCCO3)c1ccncc1 | ? | 1.69µM | ? | 2.24µM | 1.58µM | ?
CCOC(=O)c1c(NC(=O)COC(=O)Cc2ccccc2[N+](=O)[O-])sc(C(=O)N(C)C)c1C | 0 | 0 | 0 | 0 | 0 | -
Cc1ccc(NC(=O)c2ccc(OC(=O)CCN3C(=O)c4ccccc4C3=O)cc2)cc1 | ? | 0 | ? | 3.16µM | 1.78µM | 14.1µM
c1ccc(C2=NN[C@@H]3c4ccccc4-c4ccccc4N3C2)cc1 | - | - | - | - | - | 0[9.22 µM]
O=C(O)COc1ccccc1/C=N/NC(=O)COc1ccc(-c2ccccc2)cc1 | 0 | 4.8µM | 0 | 0 | 0 | -
Oc1ccc(N=Nc2ccccc2)cc1 | ? | 9.5µM | ? | ? | 0 | -
